Shown are actives, neighbours in structure and some others; about 27% of the full set was active somewhere.
CYP2C9 act – CYP2C9 (human) activation; activation factor at 5 µM; recombinant CYP2C9, luciferin-H conversion, luminescence; active compounds read high; factor 1 = untreated enzyme, 0 = blocked; 96,000 tested, 1.4% active; P11712;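 active = activation factor of 2 or more for CYP2C9 at a 5 µM dose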;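 note: 0 = sulfaphenazole-blocked wells and 1 = vehicle-only wells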
Cav32 inh – inhibitors of human Cav3.2 T-type calcium channel | Cav3.2-expressing cells, Fluo-4 calcium fluorescence FDSS; active compounds read low | O95180 | AID 449739 | 100,000 tested, 4% active | B-score at 10 µM;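 active = single-dose well whose peak fluorescence ratio is a statistical outlier from its plate by either plate-standardised score or position-corrected B-score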
CYP2C19 activ – activators of human cytochrome P450 2C19. recombinant CYP2C19, luciferin-H EGE luminescence; active compounds read high; 0 = fully inhibited enzyme, 1 = untreated enzyme. 96,000 tested, under 10 active. activation factor at 5 µM. AID 1025;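 active = activation factor of at least 2 at 5 µM in the primary screen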;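 note: 0 = wells with 2.5 mM tranylcypromine and 1 = vehicle-only wells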
CYP2C19 inh – blocks human cytochrome P450 2C19; P33261; CYP2C19 Supersomes, luciferin-H EGE luminescence, 30 min; inhibition, % at 5 µM; 96,000 tested, 21% active; AID 778;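 active = CYP2C19 inhibition above a set limit at 5 µM in the primary screen, cut at about 50% in these data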;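 note: plate controls were negative control wells for no effect and 2.5 mM tranylcypromine positive control for full effect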
CYP2C9 inh – blocks human cytochrome P450 2C9 | AID 777 | CYP2C9 Supersomes, luciferin-H conversion, luminescence | P11712 | 96,000 tested, 20% active | inhibition, % at 5 µM;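 active = blocking of liver enzyme CYP2C9 beyond about 50% at 5 µM, limit read from the data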
Starred values were filed as active, the others as inactive; . = not tested or not shown.

SMILES	CYP2C9 act	Cav32 inh	CYP2C19 activ	CYP2C19 inh	CYP2C9 inh
COc1cccc(NC(=O)c2ccncc2)c1	1	0.57	0.6	36	3
CCn1c(SCC(=O)N2CCOCC2)nc2sc3c(c2c1=O)CCCC3	0.3	.	0.6	38	66*
Cc1ccc(N2C(=O)N(CC(=O)N3CCCc4ccccc43)C(=O)C2C)cc1 (stereo not given)	1	-0.37	0.9	12	4
O=C(N1CCOCC1)N1c2ccccc2Sc2ccccc21	0.8	-1.2	0.4	55*	19
COC(=O)c1ccc(-n2c(C)ccc2-c2ccccc2)cc1	0.1	-1.2	0.1	86*	86*
O=C(Cc1cccs1)NCc1ccc(F)cc1	1.1	0.09	0.8	22	-10
C=CCNCc1cccn1-c1sc2c(c1C#N)CCCC2	1.1	-0.48	1	3	-6
Cc1ccc(C)c(S(=O)(=O)NCc2ccc(C(=O)NCc3ccco3)cc2)c1	.	-2.3	.	.	.
O=C(N/N=C/C=C/c1ccccc1)c1cc2c(ccc3ccccc32)o1	1.1	0.7	1.1	-5	-10
CO/N=C/c1ccc(Sc2ccccc2N)c([N+](=O)[O-])c1	0.3	-1.4	0.3	74*	69*
O=P1(O)C=C(c2ccccc2)NC(c2ccccc2)=C1	1	-0.0096	1	-1	-1
CCCOc1ccccc1C(=O)NC(CO)C(=O)O (stereo not given)	0.8	-0.14	1.2	-18	23
Cc1cc(C(C)(C)C)oc1C(=O)N(CC(=O)NC1CCCC1)Cc1ccc(F)cc1	1.1	-1.3	0.7	30	-9
Cc1cccnc1Nc1nc(-c2ccc(O)cc2O)cs1	0.7	-0.49	0.8	18	26
COCCCNC(=O)C(C#N)c1nc2ccccc2nc1N1CCN(Cc2ccccc2)CC1 (stereo not given)	0.1	-9*	0.1	92*	93*
CCC(=Nc1ccc(N)cc1)C1=C(O)C(C(=O)OC)C(C)(C)CC1=O (stereo not given)	0.7	0.01	0.8	21	29
Cc1ccccc1C(=O)/C=C1/c2ccccc2CC(C)(C)N1C	0.4	-3.9*	0.6	41	58*
CCc1ccc(CC)c(S(=O)(=O)Nc2ccc(C(=O)O)c(O)c2)c1	0.2	-0.88	0.9	8	83*
COCn1c(-c2ccccc2)nc2ccccc21	0.8	0.24	0.7	27	18
CCOn1c(=O)c(-c2cc3ccccc3o2)[n+]([O-])c2ccccc21	0.7	-0.67	1	-4	33
Cc1cc(N2CCCCC2)nc(SCc2ccc(C#N)cc2)n1	0.4	-4.7	0.5	49	63*
O=S(=O)(c1ccc(NCC2CCCCC2)nc1)N1CCOCC1	0.8	-0.66	0.9	10	17
CCc1ccc(NC(=O)CC2C(=O)N(c3cccc(C)c3)C(=O)N2C2CC2)cc1 (stereo not given)	.	-0.2	.	.	.
Cc1ccc(NC2SC(=O)N(CC(=O)O)C2=O)cc1 (stereo not given)	0.4	-0.071	1.1	-6	61*
COC(=O)c1cc2c([nH]c3ccccc32)c(C)n1	1	0.19	0.4	62*	-3
SMILES	CYP2C9 act	Cav32 inh	CYP2C19 activ	CYP2C19 inh	CYP2C9 inh
COc1ccc(-c2nc(SC)n(S(=O)(=O)c3ccccc3)n2)cc1	0.4	-0.62	0.3	69*	62*
O=C(CCNc1ccccc1)c1ccc2c(c1)OCO2	0.5	-0.11	0.4	63*	48
Cn1cc(S(=O)(=O)CC(=O)Nc2ccc3c(c2)OCO3)c2ccccc21	.	0.037	.	.	.
O/N=C(\c1ccc(Cl)cc1)c1ncc(C(F)(F)F)cc1Cl	0.1	-6.1*	0	98*	86*
Nc1ccc(Sc2nnnn2-c2ccccc2)c(Cl)c1	1.1	-0.22	0.1	93*	-7
CCC(C)(NC(=O)c1cccc(N2C(=O)CSC2c2ccccc2)c1)C(=O)Nc1ccccc1C (stereo not given)	0.8	-5.1*	0.5	48	25
Nc1ccc2nc(-c3ccc(Cl)cc3)[nH]c2c1	0.5	.	0.4	59*	48
CCOc1cc(/C=C2\N=C(SC)SC2=O)cc([N+](=O)[O-])c1OC(C)=O	0.3	.	1	-2	71*
Cc1ccc(C(=O)C(C(=O)/C=C/c2ccccc2)=C2SCCCS2)cc1	.	-1.7	.	.	.

Bioassay records from PubChem BioAssay.
